# Screening results deposited in PubChem by National Center for Advancing Translational Sciences (NCATS).
# Sampled rows, rich in hits. Any-hit rate of the full collection: about 2.4%.
# Cruzain Triton: inhibitors of Trypanosoma cruzi cruzain with detergent. P25779. purified cruzain, Z-FR-AMC fluorescence, 0.01% Triton. Potency, µM, most hits filed as inhibitors. 0.43% of 200,000 active. AID 1478; also: nearly all actives have a fitted effect of over 40% in size
# Target sequence (P25779 123-467 limits assumed): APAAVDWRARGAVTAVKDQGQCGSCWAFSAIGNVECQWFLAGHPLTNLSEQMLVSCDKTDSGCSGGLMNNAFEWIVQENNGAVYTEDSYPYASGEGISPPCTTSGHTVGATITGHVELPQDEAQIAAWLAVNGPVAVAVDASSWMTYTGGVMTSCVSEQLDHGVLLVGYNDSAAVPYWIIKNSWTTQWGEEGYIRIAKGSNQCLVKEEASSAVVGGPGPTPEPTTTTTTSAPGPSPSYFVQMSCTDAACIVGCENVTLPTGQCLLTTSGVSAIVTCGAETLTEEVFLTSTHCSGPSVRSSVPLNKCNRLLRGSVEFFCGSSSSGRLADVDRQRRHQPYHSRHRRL
#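 Read-out: AMC fluorescence (360 nm excitation, 450 nm emission), four reads over 2 min, first-to-third difference used. Conditions: cruzain 1.5 nM, Z-FR-AMC 2 uM, pH 5.5 acetate, 5 mM DTT, 0.01% Triton X-100.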
# Cruzain inh noDet: cruzain (T. cruzi) inhibition without detergent. purified cruzain, Z-FR-AMC fluorescence, no detergent. Potency, µM, most hits filed as inhibitors. 2.3% of 200,000 active. P25779; also: nearly all actives have a fitted effect of over 40% in size
#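 Detergent-free condition (0.00005% Triton X-100) in acetate buffer pH 5.5 with DTT. 1.5 nM enzyme and compound were pre-mixed 15 min, then 2 uM Z-FR-AMC substrate added; reaction progress from fluorescence change between first and third reads (60 s).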
# A number is an active result; 0 = inactive; ? = inconclusive; ! = not active in a repeat. Calls follow the shape of the dose curve; as a rule, active = well fitted curve in the direction sought with a large enough effect; inconclusive = small, poorly fitted or top-dose-only effect, or another doubt; inactive = no such curve, though single readings can be large; an effect the other way counts as inactive or inconclusive.
SMILES,Cruzain Triton,Cruzain inh noDet
Fc1cnc(N2CCc3ccccc32)nc1N1CCc2ccccc21,0,3.16µM
Clc1ccc(-n2c(Cc3ccccc3)nnc2SCc2nc(-c3cccs3)no2)cc1,0,0
Cc1cc(C)c2c(SCc3ccc(Cl)cc3Cl)nc(N)nc2n1,0,0
O=C(Nc1cc(Cl)cc(Cl)c1)c1cc(S(=O)(=O)N2CCc3ccccc3C2)ccc1F,0,15.8µM
COc1ccc(NC(=O)C(c2ccccc2)N(C)C(=O)/C=C\c2ccc3c(c2)OCO3)cc1 (stereo unspecified),0,0
Cc1cc(Br)ccc1NC(=O)c1cc2c(s1)-c1ccccc1SC2,0,7.9µM
COc1ccc(CCN2C(=O)CN(C3CCC(C)CC3)C(=O)C2c2ccc(OC(C)C)c(OC)c2)cc1OC (stereo unspecified),0,?
NC(=O)c1ccccc1NC(=O)CN1c2ccccc2S(=O)(=O)c2ccccc21,0,0
CCS(=O)(=O)c1ncc(Cl)c(C(=O)N(Cc2ccccc2)Cc2ccco2)n1,0,0
CCOC(=O)CSc1nc(N(C)C)nc(N(C)C#N)n1,15.8µM,20µM
O=C(N/N=C/c1ccc2c(c1)OCO2)C1COc2ccccc2O1 (stereo unspecified),0,0
Cc1cccc(CSc2nc3c([nH]c4ccccc43)c(=O)n2C)c1,0,0
COc1cccc(-n2c(SCC(=O)c3ccccc3)nc3c([nH]c4ccccc43)c2=O)c1,0,0
CC(C)C12CC[C@@]3(CC[C@H]4[C@@](C)(CCC[C@]4(C)C(=O)O)[C@@H]3C1)[C@@H](CN)C2,0,0
O=C(O)Cc1[nH]cnc1C(=O)O,0,0
Cn1c(=O)n(C)c2cc(S(=O)(=O)N3CCOCC3)ccc21,0,0
O/N=C/c1c[nH]c2ccccc12,0,0
COc1ccc(-n2cccc2/C=C2/NC(=O)N(c3cccc(Cl)c3)C2=O)cc1,0,10µM
O=c1c2sc3ccccc3c2n(Cc2cccc(Cl)c2)c(=O)n1Cc1ccccc1,0,?
O=c1c2sc3ccccc3c2n(Cc2cccc(Cl)c2)c(=O)n1Cc1ccc(F)cc1,0,6.3µM
CCOC(=O)CSc1nc(N)c(C#N)c(-c2ccc(OCC)cc2)c1C#N,0,0
CO[Si](CCCNCCC[Si](OC)(OC)OC)(OC)OC,0,0
CCc1ccc2occ(CC(=O)NCc3ccccc3)c2c1,0,0
N#Cc1ccc(-c2ccc(Cl)cc2)nc1SCC(=O)c1cccc(Cl)c1,0,10µM
Cc1nc(C)c(CCNC(=O)c2ccc(C(F)(F)F)cc2)s1,0,0
SMILES,Cruzain Triton,Cruzain inh noDet
NC(=O)c1c(N)sc2c1CCCC2,0,20µM
Cc1ccc(SCc2nc(-c3ccc(C(=O)Nc4cc(C)ccc4C)cc3)oc2C)cc1,0,0
O=C(Nc1ccc(OC(F)(F)F)cc1)c1cc2ccccn2n1,0,25µM
CCN(CC)S(=O)(=O)c1ccc2c(c1)N(CC(=O)Nc1cccc(C#N)c1)C(=O)CO2,0,0
COc1ccc(-c2nc(C(N)=O)c3[nH]c(=O)n(-c4cccc(Cl)c4)c3n2)cc1OC,0,?
C1C[C@@H]2CN(CCCN3CCOCC3)[C@@H](C1)O2,0,0
Cc1ccc(NC(=O)CSc2nc3c(c(=O)[nH]2)CCC3)cc1C,0,?
Nc1sc2c(c1C(=O)c1ccccc1)CCCC2,0,0
Cc1cc2c(cc1S(=O)(=O)Nc1cccc(C#N)c1)OCC(=O)N2,0,0
COc1cccc(-n2c(SCc3cccc(C)c3)nc3c([nH]c4ccccc43)c2=O)c1,0,15.8µM
COc1ccc(/C=C/c2nc(C#N)c(N3CCC(C(N)=O)CC3)o2)cc1OC,?,31.6µM
CSC[C@@H]1NC(=S)N(c2ccc(C)cc2)C1=O,0,12.6µM
CCOC(=O)C1CCN(c2nc(-c3ccccc3)nc3c2oc2ccccc23)CC1,0,20µM
O=C(Cc1ccccc1)Nc1ccccc1N1CCN(c2ccccc2)CC1,0,0
COc1cc2c(c(OC)c1)C(c1cccc(F)c1F)CC(=O)N2 (stereo unspecified),0,0
Cc1ccc(-c2csc(NC(=O)CCNC(=O)c3ccccc3Cl)n2)cc1,0,0
O=S(=O)(c1ccc(Br)cc1)N1CCn2c(nc3ccccc32)C1,0,5.01µM
N#Cc1c(N)nc(SCC(=O)NC2CCCCC2)c(C#N)c1-c1ccc(Cl)cc1,0,15.8µM
O=S(=O)(NCc1ccccc1)c1ccc2[nH]c3c(c2c1)CCCCC3,0,?
CCCOc1ccc(/C=N/NC(=S)Nc2ccccc2[N+](=O)[O-])c(O)c1,0,3.98µM
COc1ccc(/C=C/c2ccncc2)c2ccccc12,0,0
COc1ccc(-n2c(C)cc(/C=C3\SC(=S)N(Cc4ccco4)C3=O)c2C)cc1,0,7.94µM
CCc1ccccc1NC(=O)Cn1nnc(-c2nc(-c3ccncc3)no2)c1N,0,0
Cc1nn(Cc2c(F)c(F)c(F)c(F)c2F)c(C)c1NC(=O)c1cccc(COc2ccc(Cl)cc2)c1,0,0
CC(=O)NC(CC(C)C)C(=O)NC(Cc1ccccc1)C(N)=O (stereo unspecified),0,0
SMILES,Cruzain Triton,Cruzain inh noDet
Cc1nn(-c2ccccc2)c(Cl)c1C1C(C#N)=C(N)Oc2c1c(=O)oc1ccccc21 (stereo unspecified),0,16µM
CN(Cc1ccccc1)c1nc2c(S(=O)(=O)c3ccccc3)nnn2c2ccsc12,0,0
COc1ccc2c(c1)C(=O)[C@H](OC(=O)Nc1cc(OC)c(OC)c(OC)c1)[C@@H](c1ccc(OC)c(Br)c1)O2,0,0
COc1ccc(CCNC(=O)c2cc3c(s2)-c2ccccc2OC3)cc1OC,0,?
COc1cccc(NS(=O)(=O)c2ccc3[nH]cc(C(=O)NCCc4ccccc4)c(=O)c3c2)c1,0,12.6µM
CCC(Sc1nnc(C)n2c1cc1occc12)C(=O)Nc1ccccc1F (stereo unspecified),0,0
COc1ccc(/C=C/c2nc(C#N)c(N3CCCCCC3)o2)cc1OC,0,?
COc1ccc(-c2cn(-c3ccc(C)cc3)c(S(=O)(=O)CC(=O)Nc3ccccc3)n2)cc1,0,20µM
CNS(=O)(=O)c1cccc(C(=O)OCc2csc(-c3ccccc3)n2)c1,0,0
COc1ccc2[nH]c(=O)c(CN(Cc3cccs3)S(=O)(=O)c3cccc4nsnc34)cc2c1,0,31.6µM
CCOC(=O)C1=C(CSc2nc(CC)c(C)cc2C#N)OC(N)=C(C#N)C1c1ccccc1 (stereo unspecified),0,0
Fc1cccc(/C=N/NC(=S)Nc2ccccc2Cl)c1,0,?
O=C(Nc1cc(Cl)cc(Cl)c1)c1ccc(F)c(S(=O)(=O)N2CCc3ccccc32)c1,0,15.8µM
COC(=O)Cn1c(=NC(=O)c2sc3ccccc3c2Cl)sc2cc(S(N)(=O)=O)ccc21,0,0
CCc1ccc2oc(-c3cccc(NC(=O)c4ccc(N5CCC(C)CC5)c([N+](=O)[O-])c4)c3)nc2c1,0,?
O=S(=O)(Cc1ccccc1)N1CCn2c(nc3ccccc32)C1,0,0
Cc1ccc2nc(SCC(=O)Nc3ccc(C)c([N+](=O)[O-])c3)[nH]c2c1,0,0
